Data published in PubChem BioAssay (Tox21).
Results filed as inconclusive are left out. Unmarked numbers belong to inactive results. The source made the active and inactive calls. The call rests on the fitted dose curve; in most records, active means well fitted curve in the direction sought with a large enough effect in the repeat runs; inconclusive means weak or mixed curves; inactive means no such curve, though single readings can be large; an effect the other way counts as inactive or inconclusive.

Assay: Human pregnane X receptor (PXR) small molecule agonists, qHTS cell viability counter screen (AID 1346977); further: nearly all actives have a fitted effect of over 50% in size; further: potency means the concentration at half of the fitted maximal effect
Settings: PXR-Luc HepG2 viability, CellTiter-Fluor, 24 h; series mostly up to 92.4 µM; activity change, negative = cytotoxicity: at the top concentration
Outline: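 Fluorescence read-out (CellTiter-Fluor) of viability in PXR-Luc HepG2 cells, multiplexed with the luciferase agonist read. Compounds in DMSO added after 5hr plating; 24hr total exposure at 37C, 5% CO2.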
On the % scale 0 is the no-effect control and ±100 the full control effect.

Row | Structure (SMILES) | activity change, negative = cytotoxicity | Potency
1 | CC(=O)OCCC1CCCCC1 | 0.344% | –
2 | Cc1cc(CCCOc2c(C)cc(-c3noc(C(F)(F)F)n3)cc2C)on1 | 0.364% [at 42.5 µM] | –
3 | COc1cc(NS(=O)(=O)c2ccc(N)cc2)nc(C)n1 | 8.34% [at 42.5 µM] | –
4 | Nc1ccc(N=Nc2ccc(N)cc2)cc1 | – | 21.7 µM (active)
5 | Nc1c(Cl)cc(Cl)cc1[N+](=O)[O-] | 4.48% | –
6 | CCCCCCCCCCCSCC(=O)O | -9.22% | –
7 | Cc1ccc(N(CC2=NCCN2)c2cccc(O)c2)cc1 | -7.91% [at 42.5 µM] | –
8 | C=CC(=O)NC(C)C | -1.22% | –
9 | FC(F)(F)C(F)(F)C(F)(F)C(F)(F)CCI | 1.51% [at 42.5 µM] | –
10 | C/C(C=O)=C\c1ccccc1 | 5.76% | –
11 | O=C(c1ccccc1)C1CCC1 | 8.52% | –
12 | CCCCCCCC(=O)OCCCCCC | 3.75% | –
13 | CCOC(=O)c1ccc(NC(=O)CN2CCCCC2)cc1 | -9.46% [at 42.5 µM] | –
14 | CCC(Cl)CC(Cl)C(Cl)C(Cl)C(Cl)C(C)Cl (centres undefined) | -5.6% [at 19 µM] | –
15 | CC(CO)(CO)C(=O)O | 5.34% | –
16 | CCC(C)(C)C(=O)O | 2.28% | –

Assay: Caspase-3/7 induction in HepG2 cells by small molecules, qHTS assay (AID 1346978); further: nearly all actives have a fitted effect of over 15% in size
Settings: HepG2 caspase-3/7 activation, Caspase-Glo luminescence, 17 h; series mostly up to 92.4 µM; caspase activation: at the top concentration
Outline: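 Wild-type HepG2 cells (2,000/well) were settled 5 h at 37 C, 5% CO2, then exposed to compounds in DMSO for 17 h. Caspase-3/7 activity was read by luminescence 30 min after adding Caspase-Glo 3/7 reagent at room temperature.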

Row | Structure (SMILES) | caspase activation
17 | O=C1NC(=O)c2cccc3cccc1c23 | -0.0814%
18 | SCCc1cnccn1 | -0.0173%
19 | CCCCCCC(CO)CCCC (centres undefined) | -0.946%
20 | CCN(CC)CC(=O)Nc1c(C)cccc1C(=O)OC | 0.0777% [at 42.5 µM]
21 | O=S(=O)(Cl)c1c(Cl)cccc1Cl | -0.173%
22 | CCC(CO)(CO)CO | 0.165%
23 | c1ccc(CNc2ncnc3c2ncn3C2CCCCO2)cc1 (centres undefined) | -0.228%
24 | CC1CCC(C(C)CS)CC1S (centres undefined) | 0.0472%
25 | CC(=O)C(C)=O | -1.14%
26 | COc1ccc(C)cc1 | 0.198%
27 | CC(C)(C)CCCCCCOC(=O)c1ccccc1C(=O)OCCCCCCC(C)(C)C | 0.162%
28 | COC(OC)OC | 0.607%
29 | CC(=O)c1ccc[nH]1 | -0.0397%
30 | Cc1cccc(C)c1NC(=O)c1cc(S(N)(=O)=O)c(Cl)cc1O | -1.22% [at 42.5 µM]
31 | CCN(CC)c1cccc(O)c1 | 0.416%
32 | O=C(O)CCC(=O)OC[C@@H](NC(=O)C(Cl)Cl)[C@H](O)c1ccc([N+](=O)[O-])cc1 | -0.512% [at 42.5 µM]
33 | CC(C)(O)CCc1ccccc1 | 0.302%
34 | CC1C(C)(C)C2=C(C(=O)CCC2)C1(C)C (centres undefined) | 0.215%
35 | CCOC(=O)Oc1ccc(CCNC(=O)[C@H](CCSC)NC(C)=O)cc1OC(=O)OCC | -0.0572% [at 42.5 µM]
36 | C[C@@H]1C[C@H]2[C@@H]3CCC4=CC(=O)C=C[C@]4(C)[C@@]3(F)[C@@H](O)C[C@]2(C)[C@@]1(O)C(=O)COP(=O)(O)O | -0.009%

Row | Structure (SMILES) | caspase activation
37 | O=C1[C@@H]2[C@H]3CC[C@H](C3)[C@@H]2C(=O)N1CCCCN1CCN(c2ncccn2)CC1 | -1.3% [at 42.5 µM]
38 | CC1=CC[C@@]23C[C@@H]1C(C)(C)[C@@H]2CC[C@H]3C | -0.854%
39 | CCCCCCCCCCCCCOC(=O)CCSCCC(=O)OCCCCCCCCCCCCC | 0.0624% [at 19 µM]
40 | CC(=O)OCCC1CCCCC1 | 1.38%
41 | Cc1cc(CCCOc2c(C)cc(-c3noc(C(F)(F)F)n3)cc2C)on1 | 0.172% [at 42.5 µM]
42 | COc1cc(NS(=O)(=O)c2ccc(N)cc2)nc(C)n1 | -0.578% [at 42.5 µM]
43 | Nc1ccc(N=Nc2ccc(N)cc2)cc1 | -7.4% [at 42.5 µM]
44 | Nc1c(Cl)cc(Cl)cc1[N+](=O)[O-] | -0.27%
45 | CCCCCCCCCCCSCC(=O)O | 0.46%
46 | Cc1ccc(N(CC2=NCCN2)c2cccc(O)c2)cc1 | -0.772% [at 42.5 µM]
47 | C=CC(=O)NC(C)C | 0.733%
48 | FC(F)(F)C(F)(F)C(F)(F)C(F)(F)CCI | 0.204% [at 42.5 µM]
49 | C/C(C=O)=C\c1ccccc1 | -5.56%
50 | O=C(c1ccccc1)C1CCC1 | -0.0101%
51 | CCCCCCCC(=O)OCCCCCC | -0.176%
52 | CCOC(=O)c1ccc(NC(=O)CN2CCCCC2)cc1 | -1.57% [at 42.5 µM]
53 | CCC(Cl)CC(Cl)C(Cl)C(Cl)C(Cl)C(C)Cl (centres undefined) | -16.4% [at 19 µM]
54 | CC(CO)(CO)C(=O)O | 0.53%
55 | CCC(C)(C)C(=O)O | -2.56%

Assay: Caspase-3/7 induction in CHO-K1 cells by small molecules, qHTS cell viability counter screen (AID 1346979); further: nearly all actives have a fitted effect of over 35% in size; further: potency means the concentration at half of the fitted maximal effect
Settings: CellTiter-Fluor fluorescence, 17 h; series mostly up to 92.4 µM; activity change, negative = cytotoxicity: at the top concentration
Outline: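 CHO-K1 wt, 1,500 cells/well; 5hr pre-incubation 37C/5% CO2; compound pin transfer (DMSO); 16hr exposure; CellTiter-Fluor added, 1hr, fluorescence read.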

Row | Structure (SMILES) | activity change, negative = cytotoxicity | Potency
56 | O=C1NC(=O)c2cccc3cccc1c23 | -1.25% | –
57 | SCCc1cnccn1 | -0.129% | –
58 | CCCCCCC(CO)CCCC (centres undefined) | 1.33% | –
59 | CCN(CC)CC(=O)Nc1c(C)cccc1C(=O)OC | 1.87% [at 42.5 µM] | –
60 | O=S(=O)(Cl)c1c(Cl)cccc1Cl | 6.23% | –
61 | CCC(CO)(CO)CO | 6.94% | –
62 | c1ccc(CNc2ncnc3c2ncn3C2CCCCO2)cc1 (centres undefined) | 4.75% | –
63 | CC1CCC(C(C)CS)CC1S (centres undefined) | 3.33% | –
64 | CC(=O)C(C)=O | -3.04% | –
65 | COc1ccc(C)cc1 | -1.52% | –
66 | CC(C)(C)CCCCCCOC(=O)c1ccccc1C(=O)OCCCCCCC(C)(C)C | 7.02% | –
67 | COC(OC)OC | -0.347% | –
68 | CC(=O)c1ccc[nH]1 | 1.52% | –
69 | Cc1cccc(C)c1NC(=O)c1cc(S(N)(=O)=O)c(Cl)cc1O | -0.306% [at 42.5 µM] | –
70 | CCN(CC)c1cccc(O)c1 | -0.499% | –
71 | O=C(O)CCC(=O)OC[C@@H](NC(=O)C(Cl)Cl)[C@H](O)c1ccc([N+](=O)[O-])cc1 | 2.04% [at 42.5 µM] | –
72 | CC(C)(O)CCc1ccccc1 | -0.631% | –
73 | CC1C(C)(C)C2=C(C(=O)CCC2)C1(C)C (centres undefined) | 1.67% | –
74 | CCOC(=O)Oc1ccc(CCNC(=O)[C@H](CCSC)NC(C)=O)cc1OC(=O)OCC | 0.997% [at 42.5 µM] | –
75 | C[C@@H]1C[C@H]2[C@@H]3CCC4=CC(=O)C=C[C@]4(C)[C@@]3(F)[C@@H](O)C[C@]2(C)[C@@]1(O)C(=O)COP(=O)(O)O | 8.83% | –

Row | Structure (SMILES) | activity change, negative = cytotoxicity | Potency
76 | O=C1[C@@H]2[C@H]3CC[C@H](C3)[C@@H]2C(=O)N1CCCCN1CCN(c2ncccn2)CC1 | 6.86% [at 42.5 µM] | –
77 | CC1=CC[C@@]23C[C@@H]1C(C)(C)[C@@H]2CC[C@H]3C | -2.31% | –
78 | CCCCCCCCCCCCCOC(=O)CCSCCC(=O)OCCCCCCCCCCCCC | 0.0364% [at 19 µM] | –
79 | CC(=O)OCCC1CCCCC1 | -1.07% | –
80 | Cc1cc(CCCOc2c(C)cc(-c3noc(C(F)(F)F)n3)cc2C)on1 | -11% [at 42.5 µM] | –
81 | COc1cc(NS(=O)(=O)c2ccc(N)cc2)nc(C)n1 | 0.266% [at 42.5 µM] | –
82 | Nc1ccc(N=Nc2ccc(N)cc2)cc1 | – | 24.3 µM (active)
83 | Nc1c(Cl)cc(Cl)cc1[N+](=O)[O-] | 0.634% | –
84 | CCCCCCCCCCCSCC(=O)O | -0.164% | –
85 | Cc1ccc(N(CC2=NCCN2)c2cccc(O)c2)cc1 | -3.05% [at 42.5 µM] | –
86 | C=CC(=O)NC(C)C | 4.07% | –
87 | FC(F)(F)C(F)(F)C(F)(F)C(F)(F)CCI | 1.26% [at 42.5 µM] | –
88 | C/C(C=O)=C\c1ccccc1 | 0.211% | –
89 | O=C(c1ccccc1)C1CCC1 | -2.51% | –
90 | CCCCCCCC(=O)OCCCCCC | 0.177% | –
91 | CCOC(=O)c1ccc(NC(=O)CN2CCCCC2)cc1 | 5.01% [at 42.5 µM] | –
92 | CCC(Cl)CC(Cl)C(Cl)C(Cl)C(Cl)C(C)Cl (centres undefined) | 10.4% [at 19 µM] | –
93 | CC(CO)(CO)C(=O)O | -1.1% | –
94 | CCC(C)(C)C(=O)O | 12.4% | –
